Sampled rows, rich in hits. Any-hit rate of the full collection: about 2.1%.
KLF5 inhibitor – suppresses KLF5 promoter-driven expression; DLD-1 KLF5 promoter-luciferase reporter, luminescence; inhibition, % at 5 µM; actives 0.23% (n = 290,000);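 active means inhibition above a per-plate limit of that plate's mean compound inhibition plus 3 SD, cut at about 60% in these data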;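 further: 0% = DMSO wells and 100% = LY294002 at 200 µM; higher means less KLF5 promoter-driven luciferase light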
APP transl inh – APP translation inhibition. SH-SY5Y APP 5'UTR-luciferase reporter, luminescence. inhibition, % at 2 µM. AID 1285. actives 0.82% (n = 190,000);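 active means inhibition above a set limit, derived from the sample mean plus 3 SD, cut at about 45% in these data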
IEC-6 tox-1 – kills IEC-6 intestinal cells in KLF5 counter-screen; IEC-6 cytotoxicity, luminescence viability; inhibition, % at 5 µM; actives 0.78% (n = 290,000); in the data active means inhibition above about 22%;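 further: 0% = plate median of test compound wells and 100% = cytotoxic reference compound wells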
aSyn UTR inh – 5' untranslated region of α-synuclein, MLPCN primary screen | inhibition, % (tested at 7.5 µM) | actives 0.82% (n = 300,000) | AID 1813 | alpha-synuclein 5'UTR reporter, inhibitor activity; in the data active means inhibition above about 60%;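 further: H4 neuroglioblastoma cells stably carrying SNCA 5'UTR luciferase fusion; 0% = DMSO wells and 100% = positive control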
Ba/F3 V617F tox – reduce viability of Ba/F3 cells dependent on JAK2V617F; Ba/F3 EpoR-JAK2V617F viability, ATP luminescence; inhibition, % at 5.6 µM; actives 1.1% (n = 220,000); AID 1446;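 active means inhibition above the campaign mean plus 3 SD over all tested compounds, cut at about 24% in these data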;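 further: cytokine-independent growth of Ba/F3 cells driven by EpoR plus mutant JAK2; 0% = DMSO-treated cells and 100% = JAK inhibitor I control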
BaF3 tox – counter-screen for JAK2V617F inhibitors: parental Ba/F3 viability inhibitors. CellTiter-Glo ATP luminescence. inhibition, % at 5.6 µM. actives 1.1% (n = 220,000);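 active means inhibition above a per-campaign cutoff, the mean inhibition of all tested compounds plus 3 SD, cut at about 27% in these data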;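 further: 0% = DMSO wells and 100% = JAK Inhibitor I control wells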
KLF5 confirm – confirmation of KLF5 inhibitors; AID 1834; DLD-1 KLF5 promoter firefly luciferase reporter, luminescence; shares compounds with KLF5 inhibitor; inhibition, % at 4 µM; actives 79% (n = 610);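 active means inhibition above a set limit taken from the earlier primary screen, cut at about 63% in these data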;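 further: 0% = DMSO wells and 100% = LY294002 at 200 µM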
IEC-6 tox-2 – rat IEC-6 cytotoxicity, KLF5 inhibitor counter-screen; actives 56% (n = 610); shares compounds with KLF5 inhibitor; IEC-6 rat intestinal cells, viability luminescence; inhibition, % at 4 µM; in the data active means inhibition above about 23%;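 further: cells exposed to compounds for 48 hours before viability read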
* = called active by the depositor; · = no result given.

SMILES	KLF5 inhibitor	APP transl inh	IEC-6 tox-1	aSyn UTR inh	Ba/F3 V617F tox	BaF3 tox	KLF5 confirm	IEC-6 tox-2
COc1ccc(C(=O)N2CCc3cc4c(cc3C2C)OCCCO4)cc1 (centres undefined)	11	·	13	15	·	·	·	·
CCCOc1ccc2[nH]c(C(=O)N/N=C/c3cc(OC)c(OC)c(OC)c3)cc2c1	-43	·	-13	-26	·	·	·	·
CCc1ccc(NC(=O)CSc2nnc(COc3ccc4c(c3)CCCC4)o2)cc1	-8	9	3	1	2	4	·	·
CSCCC(NC(=O)c1ccccc1)C(=O)N1CCN(C(c2ccccc2)c2ccccc2)CC1 (centres undefined)	-18	·	-4	-3	·	·	·	·
CCCC(=O)NC(c1ccc(Cl)cc1Cl)c1ccc2cccnc2c1O (centres undefined)	82*	·	19	64*	·	·	82*	53*
Cc1cc(NC(=O)c2ccco2)c(=O)n(Cc2cccc(C(F)(F)F)c2)c1	-18	·	-2	8	·	·	·	·
O=C(NCCc1ccc(Cl)cc1)c1ccc2[nH]c(=O)c(=O)[nH]c2c1	0	·	-4	-4	·	·	·	·
O=C1CCCc2ccccc2N1Cc1ccc(F)cc1	8	2	-2	-11	0	6	·	·
Oc1ccc(CN2CCc3ccccc3C2)c2cccnc12	71*	87*	6	103*	75*	77*	63*	19
CCCOc1ccc(S(=O)(=O)N2CCOCC2)cc1[N+](=O)[O-]	-11	5	1	1	4	3	·	·
C#CCn1cc(/C=N/NC(=O)COc2cccc3cccnc23)c2ccccc21	-33	-13	8	-38	4	9	·	·
O=[N+]([O-])c1nn(-c2ccc3c(c2)OCCO3)n(O)c1=Nc1ccccc1	72*	38	-3	80*	2	9	82*	2
CCCCC(=O)NC(c1ccc(N(CC)CC)cc1)c1ccc2cccnc2c1O (centres undefined)	68*	·	11	68*	·	·	85*	44*
O=C(Nc1nccs1)c1cc2c(s1)CCCCC2	75*	-37	9	72*	-1	7	70*	-1
O=C(Nc1ncc([N+](=O)[O-])s1)c1ccc2c(c1)OCO2	76*	·	12	103*	·	·	55	36*
Cc1ccc(C(=O)O/N=C(\N)c2ccccn2)cc1C	43	·	3	46	·	·	·	·
N/C(=N\OCc1ccc([N+](=O)[O-])cc1)c1ccccn1	88*	-34	0	112*	1	9	97*	-3
O=C(O)CCc1ccccc1OC(=O)c1ccccc1	-15	·	-8	10	0	-4	·	·
Cc1csc(C(=O)O)c1NC(=O)c1c(Cl)cccc1Cl	-7	·	-2	7	·	·	·	·
CCC1CCCCN1C(=O)CCNS(=O)(=O)c1ccc2c(c1)oc(=O)n2C (centres undefined)	-8	·	-2	23	·	·	·	·
CCc1ccc(NC(=O)c2cnn3ccccc23)cc1	87*	-135	7	78*	2	5	82*	3
Cc1c(CNC(=O)c2c([N+](=O)[O-])cnn2C)cnn1C	-42	5	3	-15	2	7	·	·
CCOc1ccc(S(=O)(=O)NC2CCCCC2C)cc1 (centres undefined)	-10	·	3	9	·	·	·	·
COc1ccc(C(=O)CN2C(=O)c3ccccc3S2(=O)=O)cc1	72*	·	-3	101*	-3	-4	56	-4
CCOC(=O)c1sc(NC(=O)c2cc3c(s2)CCC(C)C3)nc1C (centres undefined)	86*	-16	0	-101	-1	3	88*	9
SMILES	KLF5 inhibitor	APP transl inh	IEC-6 tox-1	aSyn UTR inh	Ba/F3 V617F tox	BaF3 tox	KLF5 confirm	IEC-6 tox-2
COc1ccccc1CNC(=O)C(=O)NCC1OCCCN1S(=O)(=O)c1cccs1 (centres undefined)	-11	·	-4	11	·	·	·	·
CC(C)CC(=O)NC(c1cccs1)c1ccc2cccnc2c1O (centres undefined)	77*	82*	12	74*	65*	75*	86*	50*
CC(C)C(=O)NC(c1ccco1)c1ccc2cccnc2c1O (centres undefined)	67*	84*	13	63*	51*	60*	96*	40*
CC(=NC1CCCC1)c1c(C)[nH]n(-c2nc3ccccc3s2)c1=O	72*	-61	1	94*	2	6	26	3
O=C(NCc1ccc(Cl)cc1)C1CCCCN1S(=O)(=O)c1ccccc1 (centres undefined)	5	·	-2	5	·	·	·	·
CCOc1cc(-c2nc3ccccc3s2)ccc1O	-55	·	2	-98	4	0	·	·
Oc1c(Cl)cc(CN2CCCCC2)c2cccnc12	98*	·	7	38	·	·	92*	12
CC1CCN(CCCNC(=O)CCNC(=O)Cn2cnc3ccccc3c2=O)CC1	-14	·	-3	6	·	·	·	·
CNC1=C(N(C(C)=O)c2ccc(Br)cc2)C(=O)c2ccccc2C1=O	97*	55*	14	111*	100*	102*	94*	18
Cc1cc(C)c2nc(NC(=O)c3ccc(OCC4CCCO4)cc3)sc2c1 (centres undefined)	97*	-14	1	-21	-2	5	99*	-3
COc1ccc2nc(C)cc(Nc3ccc(C)cc3)c2c1	-28	·	4	27	·	·	·	·
O=C(O)c1cccc(COc2ccc3c(c2)CCC3)c1	98*	·	0	81*	3	-1	100*	0
O=C1CCCCN1CC(=O)N1CCCC(Nc2ccc(F)cc2)C1 (centres undefined)	-20	·	-9	12	·	·	·	·
O=[N+]([O-])c1ccc(O)c(/C=N/Nc2ccccn2)c1	65*	76*	5	95*	68*	34*	58	54*
O=[N+]([O-])c1ccc(O)c(-c2cc(C(F)(F)F)nc(-c3ccccc3)n2)c1	82*	·	13	90*	·	·	86*	41*
Cc1ccc2nc(NC(=O)c3ccccn3)sc2c1	65*	22	20	111*	5	7	87*	98*
CC1CCN(c2ccc(-c3cccs3)nn2)CC1	98*	·	7	102*	·	·	86*	5
Cc1sc2ncnc(Nc3ccccc3)c2c1C	-20	·	8	8	2	7	·	·
COc1ccc(/C=C/c2nc3ccccc3c(=O)o2)cc1	71*	·	8	102*	·	·	55	2
CCC(=O)Nc1ccc(NC(=O)CSc2nnnn2C2CCCC2)cc1C	0	·	-5	-5	·	·	·	·
COc1ccc(C(=O)Nc2nc3ccccc3[nH]2)cc1	65*	·	15	71*	·	·	56	13
COCCNC(=O)/C(C#N)=C/c1c(N2CCCCCC2)nc2ccccn2c1=O	11	·	1	20	·	·	·	·

High-throughput results (PubChem BioAssay)
